Data on 40 compounds can be found in PubChem BioAssay (NCI).

Structures are written as SMILES. About 79,000 compounds went through this panel and 15% of them were active in at least one assay; those are over-represented in the sample as a whole. A number with no mark means an inactive call. Calls of active or inactive are those of the source. No stated cut-off is given here; in the data, active means growth inhibition above about 70%; inactive means the rest.

The first test can be described thus: NCI Yeast Anticancer Drug Screen. Data for the bub3 strain (AID 167). Conditions: S. cerevisiae bub3 mutant strain, at 5.0 µM (retest, dose inferred, filed as 0.5), active compounds read high. Put shortly:
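Steps: expose the mutant yeast strain to compound; grow alongside vehicle-treated cultures; measure growth; express inhibition against the vehicle cultures.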
Regarding `COc1ccc(N=N/N=c2\sc3cc(Cl)ccc3n2C)cc1`, the growth inhibition was 21%.

Consider `O=c1ccc2nc3ccccc3ccc-2c1`, for which the growth inhibition was -63%.

For `CC(=O)Nc1ccc(O)c(=O)cc1`, the growth inhibition was 23%.

As for `CC(=O)Oc1c([N+](=O)[O-])cc(-c2ccccc2)cc1[N+](=O)[O-]`, the growth inhibition is 21%.

With `Cc1cc(O)c(C)c(C)c1N=Nc1ccccc1`, the growth inhibition is -70%.

As to `CCCCCCCC/C=C\CCCCCCCC(=O)O` (tested in a mixture with another compound), the growth inhibition was -2%.

For `O=S(=O)(Nc1ccc(Cl)cc1)c1ccccc1`, the growth inhibition was -8%.

For `COC(=O)[C@@]12OC[C@]34[C@H]([C@@H](O)[C@@H]1O)[C@@]1(C)CC(=O)C(O)=C(C)[C@@H]1C[C@H]3OC(=O)[C@H](OC(=O)C(Cc1ccccc1)NC(=O)OC(C)(C)C)[C@@H]24` (stereo not given in full), the growth inhibition was 31%.

For `CSC(=S)n1nc(-c2cccs2)c(N=Nc2ccc(Cl)cc2)c1C(F)(F)F`, the growth inhibition was 14%.

`CCN1C2=NCCN2S(=O)(=O)c2ccccc21`: the growth inhibition is 13%.

For the compound `CCCc1cc(-c2ccc(O)c(CCC)c2)ccc1O`, the growth inhibition is 99% (active).

Take `O=[N+]([O-])c1ccc(-c2cccc(Cl)c2)c([N+](=O)[O-])c1`: the growth inhibition was 9%.

As for `COC(=O)Oc1nn(C(=O)OC)c(=O)c2ccccc12`, the growth inhibition is 5%.

As to `Cc1n(CC(C)C)c2c([n+]1CC(=O)c1ccc([N+](=O)[O-])cc1)C(=O)c1ccccc1C2=O`, the growth inhibition is 84% (active).

For the compound `O=C(c1ccccc1)C1C(c2ccccc2)OP(c2ccccc2)(c2ccccc2)(c2ccccc2)C1c1ccccc1` (stereo not given), the growth inhibition is 80% (active).

Regarding `Cc1nc2c(cnn2-c2ccccc2)c(=O)o1`, the growth inhibition was -65%.

As to `CCOC(=O)C(=O)Nc1nc2c(s1)C(=O)c1ccccc1C2=O`, the growth inhibition is 46%.

For `O=C(CCl)OCC(=O)c1ccc(-c2ccccc2)cc1`, the growth inhibition was 11%.

On to `ICCCCCCCCCC[n+]1ccc2ccccc2c1`, for which the growth inhibition was 78% (active).

Turning to `CCC(C)OC(=O)Nc1cccc(Cl)c1` (stereo not given), the growth inhibition was -19%.

As for `COc1ccccc1CN1CCCN(Cc2ccccc2OC)C1c1ccccc1F`, the growth inhibition was 0%.

Consider `ON=C(CC(O)(C(F)(F)Cl)C(F)(F)Cl)CC(O)(C(F)(F)Cl)C(F)(F)Cl`, for which the growth inhibition is 23%.

For `COC(=O)Cn1/c(=N\N=C(/C)c2ccc(C)cc2)sc2ccccc21`, the growth inhibition was -11%.

Turning to `CCN(CC)CCOc1ccc(NC(=S)Nc2ccc(OCC(C)C)cc2)cc1`, the growth inhibition was 4%.

For the compound `CCCCCCCCCCNC(=O)CBr`, the growth inhibition is 14%.

As for `CN(C)c1ccc(N=Nc2ccc(/C=C3\CCOC3=O)cc2)cc1`, the growth inhibition is -3%.

As to `CCc1cccc(CC)c1NC(=O)C1=C(C)NC(C)=C(C(=O)Nc2c(CC)cccc2CC)C1c1ccc2c(c1)OCO2`, the growth inhibition was 39%.

`Nc1cc2[nH]c(=O)c3cc(Cl)ccc3c2cc1Cl`: the growth inhibition is 8%.

`COc1ccc(OC(C)=O)c2c1CCC=CC2=O`: the growth inhibition is 22%.

Regarding `COc1ccc(-c2n[nH]c(C(F)(F)F)c2N=NN(C)C)cc1OC`, the growth inhibition is 99% (active).

Consider `CCC(=NCCCCCCN=C(CC)c1cc(C)cc([N+](=O)[O-])c1O)c1cc(C)cc([N+](=O)[O-])c1O.[Fe]`, for which the growth inhibition is -1%.

`COc1ccc(CN2CCCN(Cc3ccc(OC)cc3)C2Cc2cc(Cl)ccc2OC)cc1`: the growth inhibition was -5%.

Regarding `Cc1cc(Cc2ccc(Cl)cc2)ccc1O`, the growth inhibition is -19%.

As for `CNCCN[C@@H]1c2cc3c(cc2[C@@H](c2cc(OC)c(O)c(OC)c2)[C@H]2C(=O)OC[C@@H]21)OCO3`, the growth inhibition is -3%.

As to `Cc1cc(NC(=S)SC(C)C)ccc1Br`, the growth inhibition is 7%.

For `CC1CC2(C)ON=C(c3ccccc3)N2c2ccccc2S1` (stereo not given), the growth inhibition was 10%.

In the case of `O=C(Cc1ccccc1)OC(C(=O)c1ccccc1)c1ccccc1` (stereo not given), the growth inhibition was 20%.

For `Nc1ccc2ccccc2c1N=Nc1ccccc1`, the growth inhibition is 0%.

Consider `Clc1ccc(C(c2ccc(Cl)cc2)c2cncnc2)cc1`, for which the growth inhibition was 40%.

For `OC(C(=Nc1ccccc1)c1ccccc1)c1ccccc1` (stereo not given), the growth inhibition is 15%.

The same test, now with this note: S. cerevisiae bub3 mutant strain, at 50.0 µM (retest, dose inferred, filed as 5.0), active compounds read high.
On to `COc1ccc(N=N/N=c2\sc3cc(Cl)ccc3n2C)cc1`, for which the growth inhibition is 62%.

With `O=c1ccc2nc3ccccc3ccc-2c1`, the growth inhibition was -79%.

For the compound `CC(=O)Nc1ccc(O)c(=O)cc1`, the growth inhibition is 93% (active).

In the case of `CC(=O)Oc1c([N+](=O)[O-])cc(-c2ccccc2)cc1[N+](=O)[O-]`, the growth inhibition was 99% (active).

Regarding `Cc1cc(O)c(C)c(C)c1N=Nc1ccccc1`, the growth inhibition is -47%.

With `CCCCCCCC/C=C\CCCCCCCC(=O)O` (tested in a mixture with another compound), the growth inhibition was 99% (active).

As to `O=S(=O)(Nc1ccc(Cl)cc1)c1ccccc1`, the growth inhibition is 56%.

As for `COC(=O)[C@@]12OC[C@]34[C@H]([C@@H](O)[C@@H]1O)[C@@]1(C)CC(=O)C(O)=C(C)[C@@H]1C[C@H]3OC(=O)[C@H](OC(=O)C(Cc1ccccc1)NC(=O)OC(C)(C)C)[C@@H]24` (stereo not given in full), the growth inhibition is 80% (active).

For `CSC(=S)n1nc(-c2cccs2)c(N=Nc2ccc(Cl)cc2)c1C(F)(F)F`, the growth inhibition was 87% (active).

For `CCN1C2=NCCN2S(=O)(=O)c2ccccc21`, the growth inhibition is 11%.

As for `CCCc1cc(-c2ccc(O)c(CCC)c2)ccc1O`, the growth inhibition is 100% (active).

As for `O=[N+]([O-])c1ccc(-c2cccc(Cl)c2)c([N+](=O)[O-])c1`, the growth inhibition was 99% (active).

Take `COC(=O)Oc1nn(C(=O)OC)c(=O)c2ccccc12`: the growth inhibition is 58%.

Take `Cc1n(CC(C)C)c2c([n+]1CC(=O)c1ccc([N+](=O)[O-])cc1)C(=O)c1ccccc1C2=O`: the growth inhibition was 98% (active).

`O=C(c1ccccc1)C1C(c2ccccc2)OP(c2ccccc2)(c2ccccc2)(c2ccccc2)C1c1ccccc1` (stereo not given): the growth inhibition was 99% (active).

As for `Cc1nc2c(cnn2-c2ccccc2)c(=O)o1`, the growth inhibition was -73%.

Regarding `CCOC(=O)C(=O)Nc1nc2c(s1)C(=O)c1ccccc1C2=O`, the growth inhibition is 96% (active).

In the case of `O=C(CCl)OCC(=O)c1ccc(-c2ccccc2)cc1`, the growth inhibition is 98% (active).

As for `ICCCCCCCCCC[n+]1ccc2ccccc2c1`, the growth inhibition was 99% (active).

As for `CCC(C)OC(=O)Nc1cccc(Cl)c1` (stereo not given), the growth inhibition is -8%.

`COc1ccccc1CN1CCCN(Cc2ccccc2OC)C1c1ccccc1F`: the growth inhibition is -5%.

Turning to `ON=C(CC(O)(C(F)(F)Cl)C(F)(F)Cl)CC(O)(C(F)(F)Cl)C(F)(F)Cl`, the growth inhibition is 100% (active).

Take `COC(=O)Cn1/c(=N\N=C(/C)c2ccc(C)cc2)sc2ccccc21`: the growth inhibition is 11%.

As to `CCN(CC)CCOc1ccc(NC(=S)Nc2ccc(OCC(C)C)cc2)cc1`, the growth inhibition was 47%.

Regarding `CCCCCCCCCCNC(=O)CBr`, the growth inhibition is 99% (active).

For the compound `CN(C)c1ccc(N=Nc2ccc(/C=C3\CCOC3=O)cc2)cc1`, the growth inhibition is 7%.

As to `CCc1cccc(CC)c1NC(=O)C1=C(C)NC(C)=C(C(=O)Nc2c(CC)cccc2CC)C1c1ccc2c(c1)OCO2`, the growth inhibition is 39%.

For the compound `Nc1cc2[nH]c(=O)c3cc(Cl)ccc3c2cc1Cl`, the growth inhibition is 59%.

For `COc1ccc(OC(C)=O)c2c1CCC=CC2=O`, the growth inhibition was 92% (active).

In the case of `COc1ccc(-c2n[nH]c(C(F)(F)F)c2N=NN(C)C)cc1OC`, the growth inhibition is 99% (active).

On to `CCC(=NCCCCCCN=C(CC)c1cc(C)cc([N+](=O)[O-])c1O)c1cc(C)cc([N+](=O)[O-])c1O.[Fe]`, for which the growth inhibition was 70% (active).

Take `COc1ccc(CN2CCCN(Cc3ccc(OC)cc3)C2Cc2cc(Cl)ccc2OC)cc1`: the growth inhibition is 56%.

In the case of `Cc1cc(Cc2ccc(Cl)cc2)ccc1O`, the growth inhibition was 99% (active).

As for `CNCCN[C@@H]1c2cc3c(cc2[C@@H](c2cc(OC)c(O)c(OC)c2)[C@H]2C(=O)OC[C@@H]21)OCO3`, the growth inhibition is 84% (active).

On to `Cc1cc(NC(=S)SC(C)C)ccc1Br`, for which the growth inhibition is 99% (active).

Turning to `CC1CC2(C)ON=C(c3ccccc3)N2c2ccccc2S1` (stereo not given), the growth inhibition was 97% (active).

In the case of `O=C(Cc1ccccc1)OC(C(=O)c1ccccc1)c1ccccc1` (stereo not given), the growth inhibition is 92% (active).

In the case of `Nc1ccc2ccccc2c1N=Nc1ccccc1`, the growth inhibition is 98% (active).

In the case of `Clc1ccc(C(c2ccc(Cl)cc2)c2cncnc2)cc1`, the growth inhibition is 97% (active).

As for `OC(C(=Nc1ccccc1)c1ccccc1)c1ccccc1` (stereo not given), the growth inhibition was 98% (active).
